Assay results published in ChEMBL document CHEMBL3433997, “St. Jude Leishmania screening dataset” (2016).

Key:
Type in all cases: functional
[1] = molecular target: Solute carrier family 2, facilitated glucose transporter member 1 (Homo sapiens) (UniProt P11166); assay: ST_JUDE_LEISH: Cytotoxicity at 2uM final concentration against transgenic Leishmania Mexicana promastigotes LmGLUT1 that are glucose transport deficient and complemented with the human glucose transporter GLUT1. Activity is measured by DNA content using SYBR green in vitro
Solute carrier family 2, facilitated glucose transporter member 1 (Homo sapiens), sequence (P11166 whole entry): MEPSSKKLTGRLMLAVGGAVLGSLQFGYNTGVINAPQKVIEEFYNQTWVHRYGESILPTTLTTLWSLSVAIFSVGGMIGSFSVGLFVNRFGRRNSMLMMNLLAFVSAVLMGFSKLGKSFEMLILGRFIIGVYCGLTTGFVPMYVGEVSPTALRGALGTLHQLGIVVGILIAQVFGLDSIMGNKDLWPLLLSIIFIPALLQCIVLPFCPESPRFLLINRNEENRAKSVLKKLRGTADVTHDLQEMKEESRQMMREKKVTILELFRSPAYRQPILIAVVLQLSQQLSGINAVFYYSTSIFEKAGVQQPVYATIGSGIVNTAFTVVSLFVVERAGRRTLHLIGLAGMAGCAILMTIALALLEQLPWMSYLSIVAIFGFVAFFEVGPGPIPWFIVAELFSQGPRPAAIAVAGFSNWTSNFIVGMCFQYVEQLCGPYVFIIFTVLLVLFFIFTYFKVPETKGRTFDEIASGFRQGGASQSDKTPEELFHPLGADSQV

[2] = molecular target: Hexose transporter 1 (Plasmodium falciparum) (UniProt O97467); assay: ST_JUDE_LEISH: Cytotoxicity at 2uM final concentration against transgenic Leishmania Mexicana promastigotes LmPfHT that are glucose transport deficient and complemented with the Plasmodium falciparum hexose transporter. Activity is measured by DNA content using SYBR green in vitro
[3] = molecular target: Glucose transporter (Leishmania mexicana) (UniProt O61059); assay: ST_JUDE_LEISH: Cytotoxicity at 2uM final concentration against transgenic Leishmania Mexicana promastigotes LmGT2 that are glucose transport deficient and complemented with the L. Mexicana glucose transporter 2. Activity is measured by DNA content using SYBR green in vitro

Row | SMILES | inhibition [1] [%] | inhibition [2] [%] | inhibition [3] [%]
1 | COc1ccc2nccc([C@@H](O)CN3CCC(NC(=O)c4ccc5nc(-n6cccc6)sc5c4)CC3)c2c1 | 6.02 | 5.93 | 4.22
2 | CC(C)(CNC(=O)[C@H]1CCCN1)c1nc(-c2ccc(Cl)c(O)c2)c(-c2ccncc2)[nH]1 | 8.17 | 8.03 | 8.28
3 | CC(C)(C)NCCN(Cc1ccc(-c2ccc(C(F)(F)F)cc2)cc1)C(=O)Cn1c(CCc2cccc(F)c2F)nc(=O)c2c1CCC2 | 6.13 | 7.22 | 7.29
4 | CCCNC(=O)c1ccc(N2CCC(c3ccccc3C)CC2)nc1 | 0.89 | 0.25 | 0.97
5 | CN1CCC(C(=O)Nc2cccc(-c3ccc(-c4nc5cc(F)ccc5[nH]4)cc3)c2)CC1 | 8.64 | 10.3 | 9.64
6 | CCn1ccc2c(N3CCCC3=O)cc(C(=O)N[C@@H](Cc3ccccc3)[C@H](O)CNC(C)(C)CCCC(C)C)cc21 | 0 | 0.39 | 0.34
7 | COc1ccc(CC2(c3ccc(F)cc3)N=C(N)N(CCCc3ccc4c(c3)OCO4)C2=O)cc1 (stereo not drawn) | 4 | 5.58 | 5.39
8 | COc1cc(NC(=O)N2CCc3ccc(OCCN(C(C)C)C(C)C)cc32)cc(C(F)(F)F)c1 | 1.98 | 1.73 | 2.06
9 | CCC(CCON1C(N)=NC(N)=NC1(C)C)c1ccc(Cl)c(Cl)c1 (stereo not drawn) | 3.2 | 3.06 | 3.3
10 | COc1ccc(CN2CCC(CNCC(c3ccccc3)c3ccccc3)CC2)cc1 | 3.54 | 3.87 | 2.23
11 | COCCCn1c(=N)c(C(=O)NCCc2ccc(OC)cc2)cc2c(=O)n3cccc(C)c3nc21 | 4.69 | 5.42 | 8.16
